The nature of assay [1]: yeast TOR pathway RPL19A-GFP modulators, primary screen, cell-based, S. cerevisiae, multiplex flow cytometry (AID 1862; in the data active means percent of DMSO control GFP below about 86%;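 further: lower values mimic rapamycin by blocking the RPL19A rise seen in DMSO cells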). The settings on record: S. cerevisiae RPL19A-GFP strain, flow cytometry fluorescence, 3 h; at 10 µM; stronger effect = lower value.
Assay [2] is described as follows: modulators of MEP2-GFP levels in yeast, primary screen, S. cerevisiae, multiplex flow cytometry (AID 1867;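 active means GFP response, as percent of the DMSO control, above the screen-wide mean plus 3 SD, about 139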;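 further: median GFP channel fluorescence of barcode-gated MEP2-GFP cells measured by flow cytometry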). The settings on record: S. cerevisiae MEP2-GFP strain, 3 h, at 10 µM, stronger effect = higher value, 100% means same as DMSO wells. (Flow cytometry measures light scatter and fluorescence of single cells or particles in a stream.)
The nature of assay [3]: modulators of CIT2-GFP expression in yeast, primary screen, S. cerevisiae, GFP fusion, multiplex flow cytometry (AID 1870;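 active means percent response above a set limit, the screen-wide mean plus 3 SD, cut at about 130% in these data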;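 further: barcoded CIT2-GFP strain pooled with four other GFP strains with rapamycin as positive control; median GFP fluorescence per well over plate mean of DMSO wells so 100% = DMSO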). The settings on record: 3 h, at 10 µM, stronger effect = higher value.
Assay [4] can be described thus: modulators of LAP4-GFP expression in yeast, primary screen, S. cerevisiae, multiplex flow cytometry (AID 1873;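 active means GFP signal, as percent of the solvent control, above the screen mean plus 3 SD, about 149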). The settings on record: 3 h, at 10 µM, stronger effect = higher value.
A short description of assay [5]: modulators of AGP1-GFP expression in yeast TOR pathway, primary screen, cell-based, multiplex flow cytometry, S. cerevisiae (AID 1887;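 active means GFP signal above the screen-wide mean plus 3 SD, that is over about 124.5% of the solvent control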;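 further: AGP1-GFP fusion strain of S. cerevisiae within a five-strain barcoded multiplex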). The settings on record: 3 h, at 10 µM, stronger effect = higher value.
Assay [6] is described as follows: inhibitors of CD8+ T cell-vesicle binding, pilot screen, LFA-1/ICAM-1 modulator project, MLPCN validation set, flow cytometry (AID 2523;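 active means response below a set limit, under 55% cells CD8-positive and vesicle-bound, and CD8 cells' 90th-percentile brightness under 279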;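 on vesicle binding response: mean PE anti-B7-1 fluorescence of CD8+ cells relative to row control; 100% = QL9-loaded vesicles with DMSO vehicle in the same plate row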). The settings on record: 2C mouse CD8+ T cells, at 7 µM, stronger effect = lower value; double positive events: measured here: CD8+/vesicle+ event percentage.
For assay [7], the target named is Integrin beta-1 (Homo sapiens) + Integrin alpha-4 (Homo sapiens) (UniProt P13612+P05556). Put plainly: inhibition of HUTS-21 binding to VLA-4, pilot screen, VLA-4 allosteric modulator project, U937 cells, HUTS-21 mAb, flow cytometry, validation set (AID 2674;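 active means inhibition above 50%, about 3 SD of the validation set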;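 further: antibody binding induced by the VLA-4 ligand LDV present at three times its Kd; 0% = LDV ligand with antibody and no compound and 100% = antibody without LDV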). The settings on record: HUTS-21 LIBS mAb binding, at 6.7 µM, stronger effect = higher value, binding induced by LDV ligand.

A short description of assay [8]: superoxide lowering in aged yeast cells, pilot screen, validation compound set (AID 2706;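 active means superoxide response below 65% of plate, a cut near 3 SD across the whole screen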;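 further: yeast exposed to compound for one week at 30 degrees C before staining; 100% = mean of all compound wells on the same plate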). The settings on record: S. cerevisiae aging, superoxide DHE fluorescence; at 10 µM; stronger effect = lower value.
In assay [9] the target is Beta-adrenergic receptor kinase 1 (Homo sapiens) (UniProt P25098). Nature of the assay: GRK2 binders displacing RNA aptamer, biochemical, validation, human GRK2, bead flow cytometry (AID 488806;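 active means aptamer binding inhibition above 30%, about 3 SD of noise from non-fluorescent compounds; inactive means inhibition at or below 30%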). The settings on record: bead-bound GRK2, FAM-aptamer displacement, at 10 µM, stronger effect = higher value.
Assay [10] has as its target Beta-2 adrenergic receptor (Homo sapiens) (UniProt P07550). Nature of the assay: beta2AR agonists driving receptor internalization, pilot screen, cell-based, FAP fluorogen, flow cytometry, validation set (AID 504459).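 Further: agonist-driven loss of surface beta2AR via internalization measured by FAP dye flow cytometry.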 The settings on record: Am2.2-beta2AR cells, FAP surface receptor flow cytometry; at 10 µM; stronger effect = higher value.
For assay [11], the target named is AP-2 complex subunit beta (Homo sapiens) (UniProt P63010). Put plainly: inhibitors of arrestin peptide binding to AP2, pilot screen, biochemical, validation set, GST-AP2 beads, flow cytometry (AID 504541;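 active means inhibition above 54%, about 3 SD of non-fluorescent compounds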;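 further: AP2 carries R879A mutation and is captured from E. coli lysate; bead-bound FITC arrestin peptide fluorescence measuring arrestin peptide binding to AP2; 0% = DMSO wells and 100% = excess unlabeled arrestin peptide control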). The settings on record: FITC arrestin peptide, at 10 µM, stronger effect = higher value, AP2 beta2 appendage fragment, R879A mutant.
Assay [12] is described as follows: yeast V-ATPase proton transport modulators, S. cerevisiae, pHLuorin, HTS validation (AID 504600; in the data active means response above about 15%;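 further: plate controls were DMSO for no effect and reference compound for full effect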). The settings on record: S. cerevisiae pHLuorin cytosolic pH, at 10 µM, stronger effect = higher value.
Assay [13] has as its system anti-desmoglein-3 scFv antibody binding to human DSG3. Put plainly: inhibitors of anti-DSG3 scFv binding to DSG3, pilot screen, biochemical, validation compound set, bead-based, flow cytometry (AID 588368;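 active means binding below the plate cutoff, the plate median minus 3 SD, with a reading above zero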;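 further: signal is the median channel fluorescence of bead-bound GFP antibody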). The settings on record: Protein G beads, DSG3-Fc, scFv-GFP binding, at 10 µM, stronger effect = lower value.
A short description of assay [14]: inhibitors of fungal efflux pumps CDR1, CDR2, MDR1, pilot screen, validation compound set, multiplex, phenotypic (AID 588506;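 active means efflux inhibition above 0.42, the validation set average plus 4 SD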;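 further: Nile Red retained in cells so higher fluorescence means more efflux inhibition; 0 = negative control wells and 1 = enniatin B 25 µM full block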). The settings on record: S. cerevisiae pump-expressing triplex, Nile Red efflux flow cytometry; at 10 µM; stronger effect = higher value; the pumps come from Candida albicans.
Assay [15] concerns the target ATP-binding cassette sub-family B member 6 (Homo sapiens) (UniProt Q9NP58). Nature of the assay: ABCB6 transporter inhibitors, pilot screen, K562-ABCB6 cells, flow cytometry, validation set (AID 588550;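 active means inhibition above the screen-wide mean plus 3 SD, about 51%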;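 further: 0% = DMSO wells and 100% = benzethonium chloride 70 µM positive control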). The settings on record: K562-ABCB6 porphyrin accumulation, 1 h, at 10 µM, stronger effect = higher value.
Assay [16] can be described thus: promoters of myeloid differentiation in arrested cells, primary screen, cell-based, GFP/MAC1 double positive, flow cytometry, validation set (AID 588685;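 active means differentiation response of at least 50%, scaled between solvent and reference control, from cells with both markers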;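 further: compound exposure lasts four days before antibody staining and flow analysis; 0% = DMSO wells and 100% = 5 µM fulvestrant positive control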). The settings on record: ER-HoxA9 marrow cells, stronger effect = higher value, normalized: vehicle 0, fulvestrant 100.

The record followed here is PubChem BioAssay.

Inconclusive results are not listed. Active and inactive are the calls of the source.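 How the source made its calls, unless noted: active means percent response above 42, roughly 3 SD of non-fluorescent test compounds; inactive means the rest.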

The inhibition is the relative decrease from the control value, in per cent.

Sequence of ATP-binding cassette sub-family B member 6 (Homo sapiens) (Q9NP58 whole entry, looked up): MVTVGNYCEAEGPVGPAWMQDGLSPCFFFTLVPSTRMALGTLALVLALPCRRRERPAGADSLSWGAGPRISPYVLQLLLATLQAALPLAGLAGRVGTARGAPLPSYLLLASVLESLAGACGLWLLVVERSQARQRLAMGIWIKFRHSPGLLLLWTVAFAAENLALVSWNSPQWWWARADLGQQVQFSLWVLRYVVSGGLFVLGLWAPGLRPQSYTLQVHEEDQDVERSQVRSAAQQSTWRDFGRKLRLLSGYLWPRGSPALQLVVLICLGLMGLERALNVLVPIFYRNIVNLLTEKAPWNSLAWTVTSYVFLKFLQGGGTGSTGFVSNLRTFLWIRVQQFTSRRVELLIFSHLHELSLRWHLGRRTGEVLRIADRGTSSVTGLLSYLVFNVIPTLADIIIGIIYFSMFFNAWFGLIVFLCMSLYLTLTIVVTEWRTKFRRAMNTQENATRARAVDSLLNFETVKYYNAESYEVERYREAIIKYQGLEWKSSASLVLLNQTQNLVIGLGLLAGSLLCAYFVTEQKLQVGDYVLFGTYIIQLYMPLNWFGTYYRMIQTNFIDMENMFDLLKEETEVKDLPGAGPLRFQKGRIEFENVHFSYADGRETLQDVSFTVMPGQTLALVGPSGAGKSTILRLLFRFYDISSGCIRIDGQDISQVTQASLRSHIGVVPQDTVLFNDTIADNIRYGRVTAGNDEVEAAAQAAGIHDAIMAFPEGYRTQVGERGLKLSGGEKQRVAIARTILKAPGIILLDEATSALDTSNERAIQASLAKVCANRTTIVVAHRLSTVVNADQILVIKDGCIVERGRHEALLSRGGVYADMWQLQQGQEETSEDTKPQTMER
Sequence of Beta-2 adrenergic receptor (Homo sapiens) (P07550 whole entry, looked up): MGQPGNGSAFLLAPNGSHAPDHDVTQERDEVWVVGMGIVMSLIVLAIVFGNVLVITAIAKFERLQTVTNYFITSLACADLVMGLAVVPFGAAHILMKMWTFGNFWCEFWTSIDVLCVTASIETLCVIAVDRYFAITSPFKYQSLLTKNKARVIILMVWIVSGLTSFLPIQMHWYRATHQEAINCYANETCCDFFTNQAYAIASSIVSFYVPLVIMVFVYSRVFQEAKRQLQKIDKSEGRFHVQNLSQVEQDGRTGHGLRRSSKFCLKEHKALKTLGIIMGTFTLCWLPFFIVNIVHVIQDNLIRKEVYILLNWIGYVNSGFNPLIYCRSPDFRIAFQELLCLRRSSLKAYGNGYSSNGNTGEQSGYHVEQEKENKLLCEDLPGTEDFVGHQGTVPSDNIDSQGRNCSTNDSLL
Sequence of Integrin beta-1 (Homo sapiens) + Integrin alpha-4 (Homo sapiens) (P05556 whole entry, looked up): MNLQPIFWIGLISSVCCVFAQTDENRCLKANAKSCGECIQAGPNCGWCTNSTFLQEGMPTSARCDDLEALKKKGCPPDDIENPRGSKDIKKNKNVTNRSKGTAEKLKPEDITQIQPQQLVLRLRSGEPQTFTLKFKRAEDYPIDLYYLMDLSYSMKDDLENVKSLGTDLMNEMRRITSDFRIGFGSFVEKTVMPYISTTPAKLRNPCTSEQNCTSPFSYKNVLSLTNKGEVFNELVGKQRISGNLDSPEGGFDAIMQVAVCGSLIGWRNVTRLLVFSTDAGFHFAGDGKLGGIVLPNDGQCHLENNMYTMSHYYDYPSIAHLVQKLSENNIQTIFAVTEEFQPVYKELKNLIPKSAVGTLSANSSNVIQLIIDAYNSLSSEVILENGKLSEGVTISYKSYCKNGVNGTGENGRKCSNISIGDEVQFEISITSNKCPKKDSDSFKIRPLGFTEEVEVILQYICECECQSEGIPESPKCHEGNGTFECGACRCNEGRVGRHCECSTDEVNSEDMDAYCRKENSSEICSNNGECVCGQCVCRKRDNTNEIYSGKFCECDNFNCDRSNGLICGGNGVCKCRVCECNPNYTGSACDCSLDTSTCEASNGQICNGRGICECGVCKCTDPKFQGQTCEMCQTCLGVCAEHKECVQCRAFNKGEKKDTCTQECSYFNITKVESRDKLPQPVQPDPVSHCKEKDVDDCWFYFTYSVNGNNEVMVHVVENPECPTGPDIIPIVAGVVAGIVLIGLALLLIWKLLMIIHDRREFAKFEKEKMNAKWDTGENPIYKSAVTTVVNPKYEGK
Sequence of Integrin beta-1 (Homo sapiens) + Integrin alpha-4 (Homo sapiens) (P13612 whole entry, looked up): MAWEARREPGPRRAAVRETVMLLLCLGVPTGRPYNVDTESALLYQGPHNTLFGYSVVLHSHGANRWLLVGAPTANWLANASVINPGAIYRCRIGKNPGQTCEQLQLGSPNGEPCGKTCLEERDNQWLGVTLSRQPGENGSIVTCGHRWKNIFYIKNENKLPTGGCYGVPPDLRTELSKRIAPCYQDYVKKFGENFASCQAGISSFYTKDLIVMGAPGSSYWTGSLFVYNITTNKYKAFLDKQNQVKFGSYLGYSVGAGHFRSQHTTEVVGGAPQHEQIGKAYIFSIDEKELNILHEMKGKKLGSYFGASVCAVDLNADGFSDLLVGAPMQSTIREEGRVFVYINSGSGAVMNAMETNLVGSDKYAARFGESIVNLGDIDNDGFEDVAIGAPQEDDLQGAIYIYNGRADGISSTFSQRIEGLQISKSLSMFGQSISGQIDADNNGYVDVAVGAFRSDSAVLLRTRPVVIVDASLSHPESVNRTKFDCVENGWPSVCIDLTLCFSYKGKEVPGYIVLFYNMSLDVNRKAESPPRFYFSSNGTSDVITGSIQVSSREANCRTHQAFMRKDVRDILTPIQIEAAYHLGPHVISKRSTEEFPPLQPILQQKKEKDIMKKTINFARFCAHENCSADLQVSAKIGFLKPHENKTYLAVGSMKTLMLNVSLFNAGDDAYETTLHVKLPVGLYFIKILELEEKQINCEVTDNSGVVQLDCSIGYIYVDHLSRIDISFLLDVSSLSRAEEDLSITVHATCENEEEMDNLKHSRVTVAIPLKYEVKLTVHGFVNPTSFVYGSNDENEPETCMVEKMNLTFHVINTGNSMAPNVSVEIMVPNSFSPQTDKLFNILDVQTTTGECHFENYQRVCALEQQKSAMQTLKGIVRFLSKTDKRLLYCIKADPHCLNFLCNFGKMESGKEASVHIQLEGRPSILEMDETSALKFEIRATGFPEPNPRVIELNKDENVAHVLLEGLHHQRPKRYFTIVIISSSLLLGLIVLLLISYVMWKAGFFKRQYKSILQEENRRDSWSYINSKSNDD
Sequence of AP-2 complex subunit beta (Homo sapiens) (P63010 whole entry, looked up, the tested form may be a part, one chain of several): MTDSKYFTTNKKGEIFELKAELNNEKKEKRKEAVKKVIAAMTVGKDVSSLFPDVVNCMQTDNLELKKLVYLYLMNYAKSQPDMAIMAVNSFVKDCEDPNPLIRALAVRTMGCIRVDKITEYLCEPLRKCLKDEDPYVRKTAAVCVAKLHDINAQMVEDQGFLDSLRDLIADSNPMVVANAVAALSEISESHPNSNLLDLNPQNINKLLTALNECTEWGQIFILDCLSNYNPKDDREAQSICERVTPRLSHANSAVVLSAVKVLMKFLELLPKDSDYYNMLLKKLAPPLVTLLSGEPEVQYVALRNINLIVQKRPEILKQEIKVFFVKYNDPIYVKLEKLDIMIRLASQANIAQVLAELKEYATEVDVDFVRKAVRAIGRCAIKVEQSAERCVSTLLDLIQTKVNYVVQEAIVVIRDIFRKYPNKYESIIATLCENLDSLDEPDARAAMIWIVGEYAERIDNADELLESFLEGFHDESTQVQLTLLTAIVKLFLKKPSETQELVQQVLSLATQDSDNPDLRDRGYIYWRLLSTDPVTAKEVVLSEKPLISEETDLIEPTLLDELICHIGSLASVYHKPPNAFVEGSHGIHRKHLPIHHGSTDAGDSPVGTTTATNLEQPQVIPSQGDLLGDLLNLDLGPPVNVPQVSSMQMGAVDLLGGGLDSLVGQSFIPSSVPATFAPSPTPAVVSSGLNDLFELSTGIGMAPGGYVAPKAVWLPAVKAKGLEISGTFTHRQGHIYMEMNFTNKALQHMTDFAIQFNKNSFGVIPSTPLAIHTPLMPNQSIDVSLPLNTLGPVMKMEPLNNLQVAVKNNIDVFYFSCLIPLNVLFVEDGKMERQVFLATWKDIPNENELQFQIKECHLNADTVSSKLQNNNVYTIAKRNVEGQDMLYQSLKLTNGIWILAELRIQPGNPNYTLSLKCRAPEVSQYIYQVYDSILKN
Sequence of Beta-adrenergic receptor kinase 1 (Homo sapiens) (P25098 whole entry, looked up): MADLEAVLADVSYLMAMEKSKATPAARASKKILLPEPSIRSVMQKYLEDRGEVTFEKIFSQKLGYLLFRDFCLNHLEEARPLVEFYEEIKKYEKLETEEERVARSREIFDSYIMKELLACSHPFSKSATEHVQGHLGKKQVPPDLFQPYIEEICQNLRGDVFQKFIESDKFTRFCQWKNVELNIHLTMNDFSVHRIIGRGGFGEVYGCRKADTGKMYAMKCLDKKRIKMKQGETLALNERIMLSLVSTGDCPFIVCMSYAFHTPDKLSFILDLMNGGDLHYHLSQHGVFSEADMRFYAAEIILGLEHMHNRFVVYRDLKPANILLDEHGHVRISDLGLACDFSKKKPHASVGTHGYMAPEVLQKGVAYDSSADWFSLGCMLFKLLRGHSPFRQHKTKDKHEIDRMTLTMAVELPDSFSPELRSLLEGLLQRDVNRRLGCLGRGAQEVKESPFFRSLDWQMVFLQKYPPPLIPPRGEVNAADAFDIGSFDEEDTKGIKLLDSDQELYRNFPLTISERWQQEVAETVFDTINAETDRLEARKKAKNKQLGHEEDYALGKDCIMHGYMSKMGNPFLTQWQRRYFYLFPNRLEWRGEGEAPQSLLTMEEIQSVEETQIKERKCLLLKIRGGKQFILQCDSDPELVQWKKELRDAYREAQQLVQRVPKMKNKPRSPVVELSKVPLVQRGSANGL

For the molecule `O=C(O)c1ccccc1Nc1cccc(C(F)(F)F)c1`, the percent of DMSO control GFP in assay [1] is 95% (inactive). Moreover, the GFP response vs DMSO in assay [2] was 103% (inactive); in assay [4], 93.1% (inactive). Moreover, in [3], the percent response of DMSO control is 88.2% (inactive). The GFP response, % of DMSO in assay [5] was 82.4% (inactive). In assay [6], this molecule yielded a double positive events of 74%. The vesicle binding response in [6] is 7820% (inactive). Also, the values for the inhibition in assay [7], in assay [11] and in [15] were -15.4% (inactive), -15.2% (inactive) and 112% (active), respectively. Further, the superoxide response (% of plate) in assay [8] is 98.3% (inactive). In addition, the aptamer binding inhibition in [9] is 2% (inactive). Besides, the values for the response in [10] and in assay [12] were -9.88% (inactive) and 1.34% (inactive), respectively. Besides, the binding (% of control) in assay [13] was 98.2% (inactive). In addition, the efflux inhibition (fraction of control) in assay [14] is -0.24 (inactive). The differentiation response in assay [16] is 18.4% (inactive).
Regarding `CC(C)CCc1noc(CN2CCC(CCN3CCCC3=O)CC2)n1`, the percent of DMSO control GFP in assay [1] is 98.3% (inactive). The GFP response vs DMSO in assay [2] is 101% (inactive); in assay [4] it was 99.1% (inactive). In assay [3], the percent response of DMSO control is 105% (inactive). Besides, the GFP response, % of DMSO in assay [5] was 102% (inactive). Moreover, the double positive events in assay [6] was 62.1%. Besides, the vesicle binding response in [6] was 188% (inactive). The results for the inhibition in [7], in assay [11] and in assay [15] were 23% (inactive), 32.4% (inactive) and -3% (inactive), respectively. The superoxide response (% of plate) in [8] was 97.3% (inactive). In addition, the aptamer binding inhibition in assay [9] was -3% (inactive). Besides, the response in assay [10] is -4.37% (inactive); in [12], -4.25% (inactive). In addition, the binding (% of control) in assay [13] is 95.1% (inactive). For the same molecule, the efflux inhibition (fraction of control) in [14] was -0.39 (inactive). Further, the differentiation response in assay [16] is -13.3% (inactive).
In the case of `O=C1C(=O)N2C(=C1C(=O)N1CCCCCC1)c1ccccc1CC21CCCC1`, in [1], the percent of DMSO control GFP was 92.2% (inactive). The GFP response vs DMSO in assay [2] is 109% (inactive); in assay [4], 120% (inactive). For the same molecule, in [3], the percent response of DMSO control is 86.3% (inactive). The GFP response, % of DMSO in [5] was 99.8% (inactive). The same molecule returned a double positive events in assay [6] of 59.4%. In addition, in assay [6], the vesicle binding response is 201% (inactive). Moreover, the inhibition in assay [7] is 9.13% (inactive); in [11], 31.8% (inactive); in [15], 3% (inactive). Also, the superoxide response (% of plate) in [8] was 115% (inactive). Also, the aptamer binding inhibition in [9] is 3% (inactive). The response is -8.46% (inactive) in assay [10] and -1.64% (inactive) in [12]. Further, in assay [13], the binding (% of control) was 105% (inactive). In addition, the efflux inhibition (fraction of control) in assay [14] was -0.13 (inactive). Further, the differentiation response in assay [16] was 5.6% (inactive).
As for `COc1ccc(/C=C(/C#N)c2cccnc2)cc1OC`, the percent of DMSO control GFP in assay [1] is 101% (inactive). In addition, the GFP response vs DMSO was 104% (inactive) in assay [2] and 99.4% (inactive) in [4]. Moreover, the percent response of DMSO control in assay [3] was 94.9% (inactive). The GFP response, % of DMSO in [5] is 99.1% (inactive). Moreover, in assay [6], the double positive events was 54.1%. For the same molecule, the vesicle binding response in [6] was 6.8% (active). For the same molecule, the inhibition in [7] is -13.2% (inactive); in assay [11], 23.7% (inactive); in [15], 2% (inactive). Besides, the superoxide response (% of plate) in [8] was 98.6% (inactive). In [9], the aptamer binding inhibition was 3% (inactive). In addition, the response in assay [10] is -1.52% (inactive); in assay [12], 0.34% (inactive). In addition, in [13], the binding (% of control) is 105% (inactive). In addition, the efflux inhibition (fraction of control) in assay [14] was 0.42 (inactive). The differentiation response in assay [16] is 17.1% (inactive).
